This passage reports Potency results from PubChem BioAssay (NCATS).

Records with an inconclusive call do not appear. A call without a number means that no potency is given here. The source made the active and inactive calls. Calls come from the whole dose curve; as a rule, active = well fitted inhibition curve with a large enough effect; inconclusive = small, poorly fitted or top-dose-only effect; inactive = flat fitted curve, though single readings scatter.
Potency is the fitted concentration of half-maximal effect.

Test system in one experiment: not listed separately
The experiment is described as follows: Drug repurposing screens with cells derived from glioblastoma tumor samples (AID 1345199). Note: nearly all actives have a fitted effect of over 40% in size. To be noted: GBM patient neurospheres viability, ATP luminescence, 48 h; tumour line A. Summed up: (§1)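 Primary testing used CD133+ neurospheres from four GBM patients, seven concentrations, 48 h exposure and ATP-based viability; confirmation added three slower-growing patient lines.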
With `CNCCC(Oc1ccc(C(F)(F)F)cc1)c1ccccc1` (configuration not stated), the Potency was 3.55 µM (active).

Turning to `CNCCCC1c2ccccc2C=Cc2ccccc21`, the Potency was 6.31 µM (active).

Turning to `CSc1ccc2c(c1)N(CCC1CCCCN1C)c1ccccc1S2` (configuration not stated), the Potency is 2.82 µM (active).

Take `COCCOC(=O)C1=C(C)NC(C)=C(C(=O)OC/C=C/c2ccccc2)C1c1cccc([N+](=O)[O-])c1` (configuration not stated): the Potency is 3.55 µM (active).

In the case of `CC(=O)c1ccc2c(c1)N(CCCN(C)C)c1ccccc1S2`, the Potency was 10 µM (active).

For the compound `CN(C)CCCN1c2ccccc2Sc2ccc(Cl)cc21`, the Potency is 3.98 µM (active).

With `Cc1cc(O)cc2c1O[C@](C)(CCC[C@H](C)CCC[C@H](C)CCCC(C)C)CC2`, the Potency is 5.01 µM (active).

Regarding `CC(=O)OCC(=O)[C@@]1(O)CC[C@H]2[C@@H]3CCC4=CC(=O)CC[C@]4(C)[C@H]3C(=O)C[C@@]21C`, the Potency is 25.1 µM (active).

Still in this experiment, the particulars now being: GBM patient neurospheres viability, ATP luminescence, 48 h; tumour line B.
Take `CNCCC(Oc1ccc(C(F)(F)F)cc1)c1ccccc1` (configuration not stated): the Potency is 20 µM (active).

In the case of `CSc1ccc2c(c1)N(CCC1CCCCN1C)c1ccccc1S2` (configuration not stated), the Potency is 20 µM (active).

Regarding `CN(C)CCCN1c2ccccc2Sc2ccc(Cl)cc21`, the Potency was 15.8 µM (active).

Regarding `Cc1cc(O)cc2c1O[C@](C)(CCC[C@H](C)CCC[C@H](C)CCCC(C)C)CC2`, the Potency was 17.8 µM (active).

The same experiment, now with this note: GBM patient neurospheres viability, ATP luminescence, 48 h; tumour line D.
In the case of `CSc1ccc2c(c1)N(CCC1CCCCN1C)c1ccccc1S2` (configuration not stated), the Potency was 5.01 µM (active).

`COCCOC(=O)C1=C(C)NC(C)=C(C(=O)OC/C=C/c2ccccc2)C1c1cccc([N+](=O)[O-])c1` (configuration not stated): the Potency is 12.6 µM (active).

For `CN(C)CCCN1c2ccccc2Sc2ccc(Cl)cc21`, the Potency was 20 µM (active).

Take `Cc1cc(O)cc2c1O[C@](C)(CCC[C@H](C)CCC[C@H](C)CCCC(C)C)CC2`: the Potency is 35.5 µM (active).

Another experiment deals with astro (control astrocytes). Described as above. To be noted: viability, ATP luminescence, 48 h; series mostly up to 45.9 µM. Summed up:
as §1
As for `NC(=O)NC(=O)Cc1ccccc1`, the Potency entry is “inactive”.

Consider `NC(=O)NNc1ccccc1`, for which the Potency entry was “inactive”.

For `N[C@H](C(=O)O)c1ccc(O)cc1`, the Potency entry is “inactive”.

Regarding `NC(=O)c1ncn([C@@H]2O[C@H](CO)[C@@H](O)[C@H]2O)n1`, the Potency entry is “inactive”.

Take `Nc1ccc(S(=O)(=O)NC(=O)c2ccccc2)cc1`: the Potency entry is “inactive”.

As for `CCN(CC)CCNC(=O)c1c(C)[nH]c(/C=C2\C(=O)Nc3ccc(F)cc32)c1C`, the Potency is 12.6 µM (active).

Consider `N[C@H]1C(O)O[C@H](CO)[C@@H](O)[C@@H]1O` (some centres not stated), for which the Potency result was “inactive”.

For the compound `O=S(=O)(O)NC1CCCCC1`, the Potency entry is “inactive”.

For the compound `OC[C@H]1O[C@@H](O[C@@H]2[C@@H](CO)O[C@](O)(CO)[C@H]2O)[C@H](O)[C@@H](O)[C@H]1O`, the Potency entry was “inactive”.

With `CN(C)CCCO[C@@H]1[C@H]2OC(C)(C)O[C@H]2O[C@@H]1C(O)CO` (some centres not stated), the Potency result is “inactive”.

Turning to `C[C@@H]1CC[C@@]2(OC1)O[C@H]1C[C@H]3[C@@H]4CC[C@H]5C[C@@H](O)CC[C@]5(C)[C@H]4CC(=O)[C@]3(C)[C@H]1[C@@H]2C`, the Potency result was “inactive”.

Turning to `CSc1ccc2c(c1)N(CCC1CCCCN1C)c1ccccc1S2` (configuration not stated), the Potency is 20 µM (active).

For `CC1=C(CC(=O)O)c2cc(F)ccc2/C1=C\c1ccc(S(C)=O)cc1` (configuration not stated), the Potency result was “inactive”.

Turning to `C[C@H]1O[C@@H](n2cc(F)c(=O)[nH]c2=O)[C@H](O)[C@@H]1O`, the Potency entry is “inactive”.

In the case of `O=S(=O)(O)c1cc(I)c(O)c2ncccc12`, the Potency entry was “inactive”.

Take `CN1[C@@H]2CC(OC(=O)[C@H](CO)c3ccccc3)C[C@H]1[C@@H]1O[C@@H]12` (some centres not stated): the Potency result was “inactive”.

As to `CC1(C)OC(=O)NC1=O`, the Potency result was “inactive”.

Turning to `CCCCCCCCCCCCCCCCCCOCC(O)CO` (configuration not stated), the Potency entry is “inactive”.

Consider `CC(=O)CCC(=O)O`, for which the Potency result was “inactive”.

As to `C=CCn1c(=O)n([C@@H]2O[C@H](CO)[C@@H](O)[C@H]2O)c2nc(N)[nH]c(=O)c21`, the Potency result was “inactive”.

As for `CC(=O)c1ccc2c(c1)N(CCCN(C)C)c1ccccc1S2`, the Potency result is “inactive”.

On to `CC1(C)CO[C@@H](CC(=O)O)CN1`, for which the Potency entry is “inactive”.

Turning to `CC(=O)Oc1c(C)c(C)c2c(c1C)CC[C@@](C)(CCC[C@H](C)CCC[C@H](C)CCCC(C)C)O2`, the Potency entry is “inactive”.

As to `CN(C)CCCN1c2ccccc2Sc2ccc(Cl)cc21`, the Potency is 12.6 µM (active).

For the compound `C[C@H](N)[C@H](O)c1cccc(O)c1`, the Potency result was “inactive”.

For the compound `Cc1cc(O)cc2c1O[C@](C)(CCC[C@H](C)CCC[C@H](C)CCCC(C)C)CC2`, the Potency result was “inactive”.

For the compound `CCN(CC)CCCC(C)Nc1c2ccc(Cl)cc2nc2ccc(OC)cc12` (configuration not stated), the Potency was 20 µM (active).

On to `CCCCN(CCCC)CC(O)c1cc(Cl)cc2c1-c1ccc(Cl)cc1/C2=C/c1ccc(Cl)cc1` (configuration not stated), for which the Potency entry was “inactive”.

Take `CC(=O)NC(Cc1ccccc1)C(=O)O` (configuration not stated): the Potency entry is “inactive”.

`CC(=O)OCC(=O)[C@@]1(O)CC[C@H]2[C@@H]3CCC4=CC(=O)CC[C@]4(C)[C@H]3C(=O)C[C@@]21C`: the Potency result was “inactive”.

On to `CC[C@@]1(c2ccccc2)NC(=O)N(C)C1=O`, for which the Potency result was “inactive”.
